From PubChem BioAssay AID1159580 (chemical genetic matrix, 2015)
“And” between values parts separate entries of the source, which are not always exact repeats. Identical values can stand only once. Among all 5,500 compounds or so, about 2,000 (36%) were called active. About 18% were inconclusive and are not listed. Rule as the data show it: active = normalized growth mostly below about 0.91 (no sharp cut-off); inconclusive = no clear call, values can overlap the other calls; inactive = mostly above about 0.92. Some of the results follow.

Assay: chemical genetic growth profiling, strain panel (AID 1159580);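 also: tested at 20 µM; growth read once vehicle control cultures reached saturation at 30 °C; 1 = growth at the plate median or of vehicle wells; lower values mean less growth of the strain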
Conditions: S. cerevisiae deletion strains, growth OD

Measured: normalized growth

COCCOC(=O)C1=C(C)NC(C)=C(C(=O)OC(C)C)C1c1cccc([N+](=O)[O-])c1 (stereo not given)
inactive: locus YAL013W, strain DEP1, stronger effect = lower value 1.01 | locus YAL021C, strain ccr4, stronger effect = lower value 1.04 | locus YAL026C, strain drs2, stronger effect = lower value 1.02 | locus YAL030W, strain snc1, stronger effect = lower value 1.02 | locus YAL040C, strain CLN3, stronger effect = lower value 1 | locus YBL061C, strain skt5, stronger effect = lower value 1.02 | locus YBR009C, strain hhf1, stronger effect = lower value 0.988 | locus YBR021W, strain FUR4, stronger effect = lower value 1.01 | locus YBR023C, strain chs3, stronger effect = lower value 1.02 | locus YBR171W, strain sec66, stronger effect = lower value 1.02 | locus YBR229C, strain ROT2, stronger effect = lower value 0.999 | locus YBR231C, strain swc5, stronger effect = lower value 0.996 | locus YBR279W, strain paf1, stronger effect = lower value 0.992 | locus YCL011C, strain gbp2, stronger effect = lower value 1.02 | locus YCL016C, strain dcc1, stronger effect = lower value 1.01 | locus YCL029C, strain bik1, stronger effect = lower value 1.02 | locus YCL061C, strain MRC1 (second series), stronger effect = lower value 1.01 | locus YCL069W, strain vba3, stronger effect = lower value 1.02 | locus YCR088W, strain abp1, stronger effect = lower value 1.01 | locus YDL005C, strain med2, stronger effect = lower value 1.01 | locus YDL035C, strain GPR1, stronger effect = lower value 1.01 | locus YDL040C, strain nat1, stronger effect = lower value 0.999 | locus YDL074C, strain BRE1, stronger effect = lower value 0.996 | locus YDL101C, strain DUN1, stronger effect = lower value 1.01 | locus YDL134C, strain PPH21, stronger effect = lower value 1.01 | locus YDL185W, strain tfp1, stronger effect = lower value 1.02 | locus YDL192W, strain arf1, stronger effect = lower value 1.02 | locus YDR001C, strain nth1, stronger effect = lower value 1.01 | locus YDR069C, strain doa4, stronger effect = lower value 0.982 | locus YDR101C, strain arx1, stronger effect = lower value 1.01 | locus YDR137W, strain rgp1, stronger effect = lower value 0.925 | locus YDR150W, strain NUM1, stronger effect = lower value 1.01 and 0.999 | locus YDR159W, strain sac3, stronger effect = lower value 0.967 | locus YDR162C, strain NBP2, stronger effect = lower value 0.992 | locus YDR195W, strain ref2 1.01 | locus YDR297W, strain sur2, stronger effect = lower value 1.01 | locus YDR318W, strain mcm21, stronger effect = lower value 1.01 | locus YDR334W, strain swr1, stronger effect = lower value 1 | locus YDR335W, strain msn5, stronger effect = lower value 1.01 | locus YDR363W, strain ESC2, stronger effect = lower value 1.01 | locus YDR388W, stronger effect = lower value 1.01 | locus YDR392W, strain spt3, stronger effect = lower value 0.977 | locus YDR502C, strain sam2, stronger effect = lower value 1 | locus YEL003W, strain gim4, stronger effect = lower value 1.01 | locus YEL037C, strain rad23, stronger effect = lower value 1.01 | locus YEL061C, strain CIN8 (second series), stronger effect = lower value 1 | locus YEL061C, strain CIN8, stronger effect = lower value 1 | locus YER002W, strain NOP16, stronger effect = lower value 0.993 | locus YER015W, strain faa2, stronger effect = lower value 1.01 | locus YER016W, strain bim1, stronger effect = lower value 0.989 | locus YER110C, stronger effect = lower value 1.02 | locus YER111C, strain swi4, stronger effect = lower value 1.02 | locus YER155C, strain BEM2 (second series), stronger effect = lower value 1.03 | locus YER155C, strain BEM2, stronger effect = lower value 1.02 | locus YER167W, strain BCK2, stronger effect = lower value 1.01 | locus YFR010W, strain ubp6, stronger effect = lower value 1.01 | locus YGL078C, strain dbp3, stronger effect = lower value 1.01 | locus YGL086W, strain mad1, stronger effect = lower value 0.992 | locus YGL167C, strain pmr1, stronger effect = lower value 1 | locus YGL173C, strain kem1, stronger effect = lower value 1.01 | locus YGL227W, strain vid30, stronger effect = lower value 1.03 | locus YGL240W, strain doc1, stronger effect = lower value 0.984 | locus YGL248W, strain PDE1, stronger effect = lower value 1 | locus YGL253W, strain hxk2, stronger effect = lower value 1.01 | locus YGR078C, strain PAC10, stronger effect = lower value 1 and 0.918 | locus YGR135W, strain pre9, stronger effect = lower value 0.997 | locus YGR229C, strain SMI1, stronger effect = lower value 1 | locus YGR252W, strain gcn5, stronger effect = lower value 0.961 | locus YHR013C, strain ard1, stronger effect = lower value 1.02 | locus YHR027C, strain rpn1, stronger effect = lower value 1.01 | locus YHR030C, strain SLT2, stronger effect = lower value 1.01 and 0.955 | locus YHR079C, strain IRE1 (second series), stronger effect = lower value 1 | locus YHR079C, strain IRE1, stronger effect = lower value 0.95 | locus YHR094C, strain hxt1, stronger effect = lower value 1.01 | locus YHR129C, strain ARP1, stronger effect = lower value 0.999 | locus YHR142W, strain chs7, stronger effect = lower value 1.04 | locus YHR200W, strain rpn10, stronger effect = lower value 1.02 | locus YIL066C, strain RNR3, stronger effect = lower value 1.01 | locus YIL073C, strain SPO22, stronger effect = lower value 1.04 | locus YIL125W, strain kgd1, stronger effect = lower value 1.01 | locus YIR030C, strain dcg1, stronger effect = lower value 1.01 | locus YJL092W, strain hpr5, stronger effect = lower value 1.02 | locus YJL095W, strain BCK1 (second series), stronger effect = lower value 1.02 | locus YJL095W, strain BCK1, stronger effect = lower value 1 and 0.972 | locus YJL115W, strain asf1, stronger effect = lower value 1.02 | locus YJL129C, strain trk1, stronger effect = lower value 0.987 | locus YJL134W, strain LCB3, stronger effect = lower value 1.01 | locus YJL154C, strain vps35, stronger effect = lower value 1 | locus YJL164C, strain tpk1, stronger effect = lower value 1.02 | locus YJL166W, strain qcr8, stronger effect = lower value 1.02 | locus YJL168C, strain set2, stronger effect = lower value 1.01 | locus YJL187C, strain SWE1 (second series), stronger effect = lower value 1 | locus YJL187C, strain SWE1, stronger effect = lower value 1.01 | locus YJR043C, strain POL32, stronger effect = lower value 0.999 | locus YJR066W, strain TOR1, stronger effect = lower value 0.946
